MCF10A rereplic: inducers of DNA re-replication in MCF 10A breast cells | MCF 10A DNA re-replication, Hoechst nuclear intensity, 48 h | Potency, µM (doses to about 46.1 µM), inactives show at the highest dose activity, positive = re-replication, actives largely listed as activators | 2.9% of 350,000 active | AID 624296; also: % of control where 0% means no effect; nearly all actives have a fitted effect of over 50% in size
ELG1 DNA repair: blocks ELG1-dependent DNA repair in HEK293T cells; HEK293T ELG1-luciferase reporter, luminescence, 16 h; DNA damage induced by 5-fluorouridine; AID 504467; 2.3% of 330,000 active; Potency, µM (titrated, usually from 46.1 µM), inactives show top-dose activity change, negative = inhibition, most hits filed as inhibitors; also: % is scaled to controls: 0 for no effect and ±100 for the full control effect; nearly all actives have a fitted effect of over 55% in size
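Reporter activity after DNA damage by 5-fluorouridine is monitored. Compound-treated cells incubate 16 hr at 37 °C, then ONE-Glo is added for 30 min before luminescence reading.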
Gal4-VP16 FLuc: inhibits Gal4-VP16 luciferase reporter, ROR gamma counter-screen; Drosophila S2 Gal4-VP16 UAS-luciferase, luminescence, 20 h; Potency, µM (top dose mostly 53.6 µM), without a hit: at the highest dose activity, negative = inhibition, actives largely listed as inhibitors; 3.5% of 310,000 active; AID 2546;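 also: Gal4-VP16 expression switched on by copper sulfate through the metallothionein promoter; % is scaled to controls: 0 for no effect and ±100 for the full control effect; nearly all actives have a fitted effect of over 50% in size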
RORg inh: ROR gamma (mouse) transcription inhibition; Potency, µM (highest dose often 53.6 µM), for the others: at the highest dose activity change, negative = inhibition, actives largely listed as inhibitors; Drosophila S2 Gal4-RORgamma UAS-luciferase reporter, 20 h; P51450; 5.4% of 310,000 active; also: % is scaled to controls: 0 for no effect and ±100 for the full control effect; nearly all actives have a fitted effect of over 60% in size
Target sequence (P51450 whole entry, looked up, the tested form may be a part): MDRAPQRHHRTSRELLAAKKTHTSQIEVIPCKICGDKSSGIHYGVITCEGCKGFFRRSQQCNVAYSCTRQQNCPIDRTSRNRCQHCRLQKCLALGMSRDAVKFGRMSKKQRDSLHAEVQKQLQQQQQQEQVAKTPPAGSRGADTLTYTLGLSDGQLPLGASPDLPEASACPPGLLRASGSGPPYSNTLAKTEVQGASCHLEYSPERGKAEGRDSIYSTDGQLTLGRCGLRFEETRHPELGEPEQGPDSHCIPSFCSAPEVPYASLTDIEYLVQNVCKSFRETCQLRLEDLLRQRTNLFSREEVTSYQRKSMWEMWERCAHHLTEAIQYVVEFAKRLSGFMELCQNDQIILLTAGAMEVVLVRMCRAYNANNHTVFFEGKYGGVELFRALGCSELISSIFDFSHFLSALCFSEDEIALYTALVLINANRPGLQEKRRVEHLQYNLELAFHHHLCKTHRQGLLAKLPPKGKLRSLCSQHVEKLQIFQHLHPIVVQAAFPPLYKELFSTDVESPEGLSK
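Drosophila S2 cells stably expressing Gal4-DBD/mouse RORγ fusion under metallothionein promoter plus UAS-luciferase; compound 1 h, then 700 uM CuSO4 induction for 20 h at ambient temperature; inhibition read as reduced luminescence.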
SW480 rereplic: DNA re-replication induction in SW480 cells | SW480 DNA re-replication, Hoechst DNA content imaging, 48 h | 1.8% of 340,000 active | Potency, µM (top dose mostly 46.1 µM), inactives show at the highest dose re-replication activation, usual class: activators | AID 624297; also: % of control where 0% means no effect; nearly all actives have a fitted effect of over 55% in size
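Treated cells incubate 48 hr (37 C, 5% CO2), are stained 40 min with Hoechst, and nuclear fluorescence is enumerated; a rise in nuclei with high DNA signal marks re-replication.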
* hit, by the source's call; i = inactive; ? = inconclusive; . = not tested or not shown; ! = not active in a repeat; [ ] = another dose, or the depositor's remark. An excerpt weighted towards active compounds, which were near 10% of everything screened. Calls follow the shape of the dose curve; as a rule, active = well fitted curve in the direction sought with a large enough effect; inconclusive = small, poorly fitted or top-dose-only effect, or another doubt; inactive = no such curve, though single readings can be large; an effect the other way counts as inactive or inconclusive. Potency is read from the fitted curve at half-maximal effect.

SMILES | MCF10A rereplic | ELG1 DNA repair | Gal4-VP16 FLuc | RORg inh | SW480 rereplic
COc1ccc(N/C(C)=C/C(=O)c2ccccc2)cc1 | 11.9% | ? | ? | 9.8% | -11.0%
CC(=O)OC[C@@H]1O[C@H](CCO/N=C(\C)CCN2CCCc3nc(C)c(C)cc32)C=C[C@@H]1OC(C)=O | . | . | 5.1%[10 µM] | 3.6%[10 µM] | .
CC(C)(C)c1ccc(S(=O)(=O)N2CCN(Cc3cc4c(cc3O)OCO4)CC2)cc1 | 3.0% | 11.4% | . | . | -10.6%
O=c1c2cc(Cl)ccc2nc(-c2ccccc2Cl)n1O | ? | -9.6% | 20µM* | ? | -2.6%
CCCn1nnnc1NC(=O)CSc1ccc(Cl)cc1 | -1.4% | -21.1% | 2.24µM* | 0.891µM* | -3.3%
COC(=O)C(c1ccccc1Cl)N1CCc2sccc2C1 (centres undefined) | 10.6% | . | ? | 3.55µM*! | 4.8%
O=[N+]([O-])c1ccccc1/C=N/NC1=NS(=O)(=O)c2ccccc21 | -2.7% | 9.0% | -9.2% | 1.6% | 0.1%
CCOc1cc(N2CCOCC2)c(OCC)cc1NC(=O)c1ccccc1C | -6.9% | -22.3% | 9.9% | -4.1% | -2.5%
O=C(COc1cccc2ccccc12)NNC(=O)c1cnccn1 | 11.4% | -5.0% | ? | 12.6µM* | 0.2%
Cc1cc(C(=O)N/N=C/c2c3ccccc3cc3ccccc23)n[nH]1 | 20.6µM* | -22.0% | -4.8% | -12.4% | ?
CC(C)(Cc1ccc(O)cc1)NC(=O)CC(=O)N/N=C/c1ccc(Cl)cc1 | 13µM* | -19.3% | -3.9% | 5.0% | ?
C/C(=N/NC(=O)CCC(=O)Nc1ccc(Br)cc1)c1ccc(Br)cc1 | 1.7% | -6.3% | 8.2% | -21.1% | -2.3%
Cc1ccc(C(=O)CC(=O)COc2ccc(Cl)cc2C)cc1 | 0.0% | 26.3% | 4.47µM* | 10µM* | -35.7%
O=C(COC(=O)CNS(=O)(=O)c1ccc(Br)cc1Cl)NC1CCCC1 | -18.7% | -9.1% | . | . | -41.5%
O=C(Nc1cccc(Cl)c1)c1csc(-c2ccccc2)n1 | 20.1% | -11.0% | ? | 34.6% | -12.5%
COC(=O)c1ccc(-c2sc3nc(N4CCOCC4)c4c(c3c2N)CCCC4)o1 | ? | ? | -8.4% | 10.3% | 0.631µM*
CN(C)S(=O)(=O)c1cccc(COc2ncnc3c(Cl)cc(Cl)cc23)c1 | 6.4% | 18.3µM* | -8.2% | 34.7% | -12.0%
O=C(NNS(=O)(=O)c1ccc(C(F)(F)F)cc1)c1cnn(-c2ccccc2)c1C(F)(F)F | -0.4% | -6.5% | -6.1% | 5.6% | -20.6%
C/C(=N\NC(=S)NC1CCCCC1)c1ccc(C#N)cc1 | 1.2% | 5.3% | 2µM* | 2.24µM* | -3.3%
COc1oc(=O)c2cc(N)ccc2c1Cl | . | . | 14.1µM* | 7.94µM* | .
CC(C)(C)c1ccccc1OCCCCCn1ccnc1 | -1.6% | -19.6% | ? | 17.8µM* | 2.3%
O=c1n(-c2ccccc2)c(=O)n2n1CC(O)C2 | 11.0% | 6.8% | -11.3%[10 µM] | 6.4% | -3.0%
Cc1ccc(/C=C/C(=O)c2ccc([N+](=O)[O-])o2)cc1 | 3.26µM* | ? | . | . | 1.46µM*
Cc1ccc(N=Cc2c(C)[nH]n(-c3nc4ccccc4[nH]3)c2=O)cc1 | 0.4% | 27.5% | 11.2µM* | 2.82µM* | -1.7%
CCn1ccnc1CN(C)Cc1cn(-c2ccc(C)cc2)nc1-c1ccc(F)cc1 | 3.5% | -21.3% | 15.8µM* | 2.82µM* | -5.4%
SMILES | MCF10A rereplic | ELG1 DNA repair | Gal4-VP16 FLuc | RORg inh | SW480 rereplic
CCOC(=O)NNc1ccc2nonc2c1[N+](=O)[O-] | 12.0% | ? | ? | -35.4% | 23.1µM*
CCOC(=O)c1cnc2ccc(OCC)cc2c1N(C)Cc1ccccc1 | ? | ? | ? | 14.1µM* | 9.1%
COc1ccc([N+](=O)[O-])cc1NC(=O)Cn1ccsc1=N | 6.3% | 3.4% | -0.9% | 2.1% | -48.2%
CC(C)(CO)C(O)C(=O)NCCCO (centres undefined) | -2.6% | 14.5% | . | . | -0.2%
CC(=O)c1c(COC(=O)c2ccccc2Cl)nc2ccccc2[n+]1[O-] | -7.8% | -3.3% | -3.8% | 22.6% | 26.9%
COc1cccc(-c2ccc(NC(=O)C3CCCN(Cc4nccn4C)C3)cc2)c1 (centres undefined) | ? | 17.3% | ? | 5.01µM* | -2.3%
Cc1cccn2c(=O)c3cc(S(=O)(=O)c4ccc(Br)cc4)c(=N)n(C4CCCC4)c3nc12 | 9.5% | 3.3% | -7.3% | -10.8% | -24.7%
COc1cc(OC)cc(-c2nnc(NC(=O)CCS(=O)(=O)c3ccc(C)cc3)o2)c1 | 4.61µM* | -1.4% | . | . | ?
Cc1cc(SC(C)C(=O)NCC(=O)Nc2ccc(F)c(F)c2F)nc2ccccc12 (centres undefined) | -3.4% | 15.3% | ? | 10µM* | -4.4%
Oc1ccc(/C=N/NC(=S)NCc2ccco2)cc1 | -2.8% | -1.3% | -10.4% | 11.2µM* | -5.4%
Cc1ccc2nc(-c3ccc(NS(C)(=O)=O)cc3)cc(-c3ccccc3)c2c1 | ? | ? | 22.4µM* | ? | 28.9%
COCCNC(=S)N/N=C(\C)c1cccc([N+](=O)[O-])c1 | 9.5% | 19.6% | 7.08µM* | 3.55µM* | -1.0%
O=C1c2ccc([N+](=O)[O-])cc2C(=O)N1Cc1cccnc1 | 2.3% | 10.2% | -26.8% | 1.26µM* | -3.3%
CN(C)S(=O)(=O)c1cccc(C(=O)N2CCN(C(=O)C3CCCO3)CC2)c1 (centres undefined) | 1.9% | ? | . | . | -12.9%
O=C(NCC1CCCCC1)c1cc2ccccc2cc1O | 18.4µM* | ? | ? | 37.8% | ?
CSc1nc(C)cc(OCC(=O)N/N=C/c2ccccc2O)n1 | 5.17µM* | ? | 0.708µM* | 0.891µM* | ?
Cc1cccc(NC(=O)c2nc[nH]c2C(=O)N[C@@H](CC(C)C)C(=O)OC(C)(C)C)c1 | ? | ? | 10µM* | 5.62µM* | 27.7%[9.22 µM]
COc1ccc(-c2csc(NC(=O)COC(=O)C3=COCCO3)n2)cc1 | 14.9% | ? | ? | 27.6% | -7.2%
O=C(O)c1ccc(Cl)c(S(=O)(=O)N(Cc2ccccc2)c2ccc(F)cc2)c1 | ? | ? | -18.0% | -2.2% | 1.8%
Cc1ccc2nc(-c3cccc(NC(=O)c4ccco4)c3)[nH]c2c1 | 25.0% | ? | ? | 13.6% | -0.5%

Screening data from PubChem BioAssay.
